Measured values from PubChem BioAssay AID1159580 (chemical genetic matrix, 2015).
Hit rate of the full screen: of about 5,500 compounds, about 2,000 (36%) were called active. Inconclusive results (about 18%) are left out. No stated cut-off is given here; in the data, active means normalized growth mostly below about 0.91 (no sharp cut-off); inconclusive means no clear call, values can overlap the other calls; inactive means mostly above about 0.92. The list shows a part of the results.

Assay: chemical genetic growth profiling, strain panel (AID 1159580);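 further: tested at 20 µM; growth read once vehicle control cultures reached saturation at 30 °C; 1 = growth at the plate median or of vehicle wells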
Settings: growth OD
[1] = S. cerevisiae deletion strains, locus YAL013W, strain DEP1, stronger effect = lower value
[2] = S. cerevisiae deletion strains, locus YBR229C, strain ROT2, stronger effect = lower value
[3] = S. cerevisiae deletion strains, locus YCL061C, strain MRC1, stronger effect = lower value
[4] = S. cerevisiae deletion strains, locus YDL101C, strain DUN1, stronger effect = lower value
[5] = S. cerevisiae deletion strains, locus YDR150W, strain NUM1, stronger effect = lower value
[6] = S. cerevisiae deletion strains, locus YEL061C, strain CIN8, stronger effect = lower value
[7] = S. cerevisiae deletion strains, locus YGR078C, strain PAC10, stronger effect = lower value
[8] = S. cerevisiae deletion strains, locus YHR030C, strain SLT2, stronger effect = lower value
[9] = S. cerevisiae deletion strains, locus YHR087W, strain rtc3, stronger effect = lower value
[10] = S. cerevisiae deletion strains, locus YJL187C, strain SWE1, stronger effect = lower value
[11] = S. cerevisiae deletion strains, locus YJR043C, strain POL32, stronger effect = lower value
[12] = S. cerevisiae deletion strains, locus YJR075W, strain HOC1, stronger effect = lower value
[13] = S. cerevisiae deletion strains, locus YLR039C, strain RIC1, stronger effect = lower value
[14] = S. cerevisiae deletion strains, locus YLR058C, strain SHM2 (second series), stronger effect = lower value
[15] = S. cerevisiae deletion strains, locus YLR085C, strain ARP6, stronger effect = lower value
[16] = S. cerevisiae deletion strains, locus YLR262C, strain YPT6, stronger effect = lower value
[17] = S. cerevisiae deletion strains, locus YML094W, strain GIM5, stronger effect = lower value
[18] = S. cerevisiae deletion strains, locus YMR219W, strain ESC1, stronger effect = lower value
[19] = S. cerevisiae deletion strains, locus YMR263W, strain SAP30, stronger effect = lower value
[20] = S. cerevisiae deletion strains, locus YNL153C, strain GIM3, stronger effect = lower value
[21] = S. cerevisiae deletion strains, locus YNL298W, strain CLA4 (second series), stronger effect = lower value
[22] = S. cerevisiae deletion strains, locus YNL322C, strain KRE1, stronger effect = lower value
[23] = S. cerevisiae deletion strains, locus YNR030W, strain Alg12, stronger effect = lower value
[24] = S. cerevisiae deletion strains, locus YPL055C, strain LGE1, stronger effect = lower value
[25] = S. cerevisiae deletion strains, locus YPL241C, strain CIN2, stronger effect = lower value
[26] = S. cerevisiae deletion strains, locus YPR135W, strain CTF4, stronger effect = lower value
[27] = S. cerevisiae deletion strains, locus YDL134C, strain PPH21, stronger effect = lower value
[28] = S. cerevisiae deletion strains, locus YKL190W, strain CNB1, stronger effect = lower value

Measured: normalized growth

O=C(NNC(=S)Nc1cccc(Cl)c1)c1cccnc1
inactive: [1] 1 | [2] 1 | [3] 0.976 | [4] 0.978 | [5] 0.969 | [6] 1.01 | [7] 0.97 | [8] 0.939 | [9] 0.992 | [10] 0.985 | [11] 0.999 | [12] 0.982 | [13] 1.03 | [14] 0.997 | [15] 0.885 | [16] 1.02 | [17] 0.965 | [18] 0.999 | [19] 0.949 | [20] 0.979 | [21] 0.98 | [22] 0.994 | [23] 0.956 | S. cerevisiae deletion strains, locus YOL006C, strain TOP1, stronger effect = lower value 0.803 | [24] 0.868 | [25] 0.972 | [26] 0.893

O=C(CSCc1c(Cl)cccc1Cl)NNC(=S)NC1CC2C=CC1C2 (centres undefined)
inactive: [1] 0.99 | [2] 0.972 | [4] 0.94 | [5] 0.956 | [7] 0.97 | [8] 0.838 | [9] 1.06 | [10] 0.979 | [11] 0.971 | [12] 0.973 | [14] 1.01 | [15] 0.788 | [18] 1.01 | [19] 0.944 | [20] 0.955 | [22] 1.02 | [24] 0.867 | [26] 0.873
active: [27] 0.857 | [28] 0.762 | [13] 0.607 | [16] 0.59 | [17] 0.827 | S. cerevisiae deletion strains, locus YNL128W, strain TEP1, stronger effect = lower value 0.792 | [21] 0.658 | [23] 0.781 | [25] 0.696 | S. cerevisiae strains, strain wild type, stronger effect = lower value 0.746

O=C(NNC(=S)NC1CC2C=CC1C2)c1cccnc1 (centres undefined)
inactive: [1] 0.985 | [2] 0.992 | [3] 0.971 | [4] 0.979 | [27] 0.992 | [5] 0.971 | [6] 0.977 | [7] 0.982 | [8] 0.908 | [9] 1.07 | [10] 0.989 | [11] 0.977 | [12] 0.986 | [28] 0.997 | [13] 0.812 | [14] 0.985 | [15] 0.938 | [17] 0.962 | [18] 0.993 | [19] 0.984 | S. cerevisiae deletion strains, locus YMR307W, strain GAS1, stronger effect = lower value 1.22 | [20] 0.993 | [21] 0.958 | [22] 0.993 | [23] 0.979 | [24] 0.979 | [25] 0.964 | [26] 0.92
active: [16] 0.809
